Earlier results, collected in PMC11062922 (Nature Chemical Biology, 2023).

What was measured:
[1] = tested on: JAK1(JH2domain-pseudokinase)
[2] = tested on: JAK2(JH1domain-catalytic)
[3] = tested on: RSK1(Kin.Dom.1-N-terminal)
[4] = tested on: RSK3(Kin.Dom.1-N-terminal)
[5] = tested on: TYK2(JH2domain-pseudokinase)

Measured: KINOMEScan

COc1cc(Nc2ncc3c(C)nc(-c4cc5ccccc5[nH]4)n3n2)cc(OC)c1OC [GW869516X]
active: AMPK-alpha1 89% | AMPK-alpha2 61% | BLK 60% | CIT 100% | CLK1 88% | CLK2 75% | CSNK2A1 96.4% | CSNK2A2 99.7% | DDR1 52% | DDR2 52% | DYRK1A 85% | DYRK1B 81% | EPHB1 58% | FLT3-autoinhibited 75% | FLT3 96.3% | GCN2(Kin.Dom.2,S808G) 88% | HIPK1 79% | INSRR 53% | [1] 98.5% | [2] 54% | KIT 72% | LCK 71% | MAP3K4 52% | MEK5 78% | MERTK 56% | MLK1 93.8% | MLK2 89% | MLK3 87% | NEK11 86% | NEK2 70% | NEK3 89% | NEK5 99% | NEK6 99.6% | NEK7 99.7% | NEK9 90% | PAK3 69% | PIP5K1C 89% | PIP5K2C 90.3% | PKAC-beta 51% | [3] 91.7% | [4] 66% | SLK 63% | SRC 90.1% | STK16 86% | SYK 53% | TBK1 58% | [5] 82% | ULK2 51% | WEE2 85%
